Structures can show the parent of a compound that is named as a salt. ± gives the standard deviation.
Each compound was assayed on Jurkat (assay: mean cell size (FSC-A) relative to DMSO control (fraction of control); higher = larger cells). Conditions: 48 h.
Method in brief: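 Jurkat cells seeded at 600 cells/µl were incubated 1 h, then exposed for 48h to the Enzo Screen-Well FDA Approved Drug Library v2.0 at 25µM in 0.9% (v/v) final DMSO. Drugs that cut counts below 20% of controls were diluted 10-fold and retested, down to 25nM. Cell count and mean cell size (forward scatter area) were read on an Accuri C6 flow cytometer, relative to solvent-only controls. Plates held 6-12 controls; values are means of 3 biological replicates.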
`C[C@H](CCC(=O)O)[C@H]1CC[C@H]2[C@@H]3[C@@H](O)C[C@@H]4C[C@H](O)CC[C@]4(C)[C@H]3CC[C@]12C` [Ursodiol] (concentration: 25 µM) was tested, and the mean cell size was 1.01 ± 0.031.
Work on `CC#C[C@]1(O)CC[C@H]2[C@@H]3CCC4=CC(=O)CCC4=C3[C@@H](c3ccc(N(C)C)cc3)C[C@@]21C` [Mifepristone] (concentration: 25 µM) yielded a mean cell size of 0.903 ± 0.021.
With `COC(=O)[C@H]1[C@H]2C[C@@H]3c4[nH]c5cc(OC)ccc5c4CCN3C[C@H]2C[C@@H](OC(=O)c2cc(OC)c(OC)c(OC)c2)[C@@H]1OC` [Reserpine] (concentration: 25 µM) the mean cell size was 0.988 ± 0.025.
Work on `C=CC[C@@H]1/C=C(\C)C[C@H](C)C[C@H](OC)[C@H]2O[C@@](O)(C(=O)C(=O)N3CCCC[C@H]3C(=O)O[C@H](/C(C)=C/[C@@H]3CC[C@@H](O)[C@H](OC)C3)[C@H](C)[C@@H](O)CC1=O)[C@H](C)C[C@@H]2OC` [Tacrolimus (Fk506)] (concentration: 25 µM) yielded a mean cell size of 0.83 ± 0.065.
`CCCCc1ncc(/C=C(\Cc2cccs2)C(=O)O)n1Cc1ccc(C(=O)O)cc1` [Eprosartan Mesylate] (concentration: 25 µM) gave a mean cell size of 1.01 ± 0.06.
`Nc1cccc2c1CN(C1CCC(=O)NC1=O)C2=O` (stereo unspecified) [Lenalidomide] (concentration: 25 µM) showed a mean cell size of 0.951 ± 0.021.
`C[C@@H](O)[C@H]1C(=O)N2C(C(=O)O)=C(S[C@@H]3CN[C@H](CNS(N)(=O)=O)C3)[C@H](C)[C@H]12` [Doripenem] (concentration: 25 µM) gave a mean cell size of 0.94 ± 0.011.
`C[C@@H](CN1CC(=O)NC(=O)C1)N1CC(=O)NC(=O)C1` [Dexrazoxane] (concentration: 25 µM) showed a mean cell size of 0.9682 ± 0.0057.
Work on `CCOC(=O)C1=C[C@@H](OC(CC)CC)[C@H](NC(C)=O)[C@@H](N)C1` [Oseltamivir Phosphate] (concentration: 25 µM) yielded a mean cell size of 0.932 ± 0.023.
With `Nc1ccc(S(N)(=O)=O)cc1` [Sulfanilamide] (concentration: 25 µM) the mean cell size was 0.925 ± 0.018.
For `CC(C)(C)NC[C@H](O)COc1cccc2c1CCCC2=O` [Levobunolol·HCl] (concentration: 25 µM), the mean cell size was 0.964 ± 0.056.
`Nc1nc(N)c2nc(-c3ccccc3)c(N)nc2n1` [Triamterene] (concentration: 25 µM) showed a mean cell size of 1.21 ± 0.038.
Work on `Cc1cccc(C)c1NC(=O)C1CCCCN1C` (stereo unspecified) [Mepivacaine·HCl] (concentration: 25 µM) yielded a mean cell size of 0.91 ± 0.035.
With `COc1ccc([C@@H]2Sc3ccccc3N(CCN(C)C)C(=O)[C@@H]2OC(C)=O)cc1` [Diltiazem·HCl] (concentration: 25 µM) the mean cell size was 0.959 ± 0.053.
`Nc1nc(O)c2ncn(CCC(CO)CO)c2n1` [Penciclovir] (concentration: 25 µM) gave a mean cell size of 0.95 ± 0.021.
With `CCOC(=O)C1=C(COCCN)NC(C)=C(C(=O)OC)C1c1ccccc1Cl` (stereo unspecified) [Amlodipine] (concentration: 25 µM) the mean cell size was 1.06 ± 0.053.
`Clc1ccccc1C(c1ccccc1)(c1ccccc1)n1ccnc1` [Clotrimazole] (concentration: 25 µM) was tested, and the mean cell size was 0.92 ± 0.04.
In the case of `CCC1=C(C)CN(C(=O)NCCc2ccc(S(=O)(=O)NC(=O)N[C@H]3CC[C@H](C)CC3)cc2)C1=O` [Glimepiride] (concentration: 25 µM), the mean cell size is reported as 0.94 ± 0.02.
`Cc1cc(C2CCCCC2)n(O)c(=O)c1` [Ciclopirox] (concentration: 2.5 µM) gave a mean cell size of 1.14 ± 0.032.
With `CN/C(=N\CCSCc1nc[nH]c1C)NC#N` [Cimetidine] (concentration: 25 µM) the mean cell size was 1.02 ± 0.072.
`CCCCCOC(=O)Nc1nc(=O)n([C@@H]2O[C@H](C)[C@@H](O)[C@H]2O)cc1F` [Capecitabine] (concentration: 25 µM) showed a mean cell size of 0.957 ± 0.019.
In the case of `CCCN(CCC)CCc1cccc2c1CC(=O)N2` [Ropinirole·HCl] (concentration: 25 µM), the mean cell size is reported as 0.974 ± 0.012.
`O=C1Nc2ccc(Cl)cc2[C@@](C#CC2CC2)(C(F)(F)F)O1` [Efavirenz] (concentration: 25 µM) was tested, and the mean cell size was 0.9 ± 0.017.
`CC(COc1ccccc1)N(CCCl)Cc1ccccc1` (stereo unspecified) [Phenoxybenzamine·HCl] (concentration: 25 µM) was tested, and the mean cell size was 0.965 ± 0.021.
`COc1cc(C(=O)NCc2ccc(OCCN(C)C)cc2)cc(OC)c1OC` [Trimethobenzamide·HCl] (concentration: 25 µM) was tested, and the mean cell size was 0.9923 ± 0.0096.
With `Cc1ccc(/C(=C\CN2CCCC2)c2cccc(/C=C/C(=O)O)n2)cc1` [Acrivastine] (concentration: 5 µM) the mean cell size was 1.06 ± 0.052.

Source: the supplement of paper PMC4709259
